SMN2 splice enh: increases expression of the SMN2 splice variant. HEK293 SMN2-luciferase splicing reporter, luminescence, 30-36 h. Potency, µM (titrated, usually from 46.1 µM), for inactives: at the top dose activity change, positive = activation, most hits filed as activators. 2.8% of 210,000 active. AID 1458; further: % of control where 0% means no effect; nearly all actives have a fitted effect of over 55% in size
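HEK293 cells carry an SMN2 minigene-luciferase reporter in which exon 7 inclusion puts luciferase in frame. Cells were seeded at 2000 cells/well, attached for 10-12 hours, then exposed to compounds for 30-36 hours at 37C before ONE-Glo luminescence.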
FLuc counter: inhibits or activates purified firefly luciferase, miR-21 counter-screen; P08659; purified FLuc, Km substrates, luminescence inhibition; Potency, µM (series often up to 57.5 µM), without a hit: at the top dose activity change, negative = inhibition, most hits filed as inhibitors; 6.9% of 360,000 active; AID 588342;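 further: plate controls were vehicle for no effect and reference inhibitor for full effect; nearly all actives have a fitted effect of over 55% in size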
Target sequence (P08659 whole entry, looked up): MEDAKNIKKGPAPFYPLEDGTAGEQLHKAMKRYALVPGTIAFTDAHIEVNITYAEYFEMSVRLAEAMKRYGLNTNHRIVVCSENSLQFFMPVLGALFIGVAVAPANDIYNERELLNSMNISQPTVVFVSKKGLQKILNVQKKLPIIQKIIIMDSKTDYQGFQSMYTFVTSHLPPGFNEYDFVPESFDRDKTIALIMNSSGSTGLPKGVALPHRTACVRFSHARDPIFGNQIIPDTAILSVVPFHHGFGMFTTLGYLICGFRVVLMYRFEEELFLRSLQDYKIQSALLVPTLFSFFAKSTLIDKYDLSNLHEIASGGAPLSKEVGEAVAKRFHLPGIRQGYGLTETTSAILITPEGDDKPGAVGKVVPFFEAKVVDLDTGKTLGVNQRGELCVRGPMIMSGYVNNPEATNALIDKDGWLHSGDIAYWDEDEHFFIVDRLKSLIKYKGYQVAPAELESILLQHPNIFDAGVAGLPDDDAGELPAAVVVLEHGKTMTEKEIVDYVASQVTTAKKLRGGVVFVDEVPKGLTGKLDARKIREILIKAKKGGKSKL
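Biochemical qHTS of compounds, final roughly 60 µM downward over six points, against 10 nM purified firefly luciferase using Km concentrations of substrates (10 uM D-luciferin, 10 uM ATP) in Tris acetate pH 7.5 buffer; luminescence output.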
ELG1 genotoxic: induces genotoxicity in HEK293T cells with luciferase-tagged ELG1 | Potency, µM (series often up to 46 µM), without a hit: top-dose activity change, positive = activation, hits mostly activators | HEK293T ELG1-luciferase reporter, luminescence, 16 h | 1.3% of 330,000 active; further: % of control where 0% means no effect; nearly all actives have a fitted effect of over 60% in size
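HEK293T cells expressing luciferase-tagged ELG1 were exposed to compound or DMSO vehicle for 16 hr at 37 °C and 5% CO2. Luciferase activity was then measured with ONE-Glo after 30 min at room temperature.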
Rab9 prom act: activates the Rab9 promoter; Huh7 Rab9 promoter-luciferase reporter, luminescence, 24 h; Potency, µM (series often up to 9.22 µM), without a hit: at the highest dose activation, negative = inhibition, actives largely listed as activators; 2.8% of 320,000 active; further: % of control where 0% means no effect; nearly all actives have a fitted effect of over 60% in size
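Huh7 cells stably carrying Rab9 promoter–luciferase reporter, plated 1500 cells/well, compound added after 2 h and incubated 24 h at 37 °C; luciferase luminescence then read after 10 min with detection reagent.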
NPC1 prom act: activates the NPC1 promoter; Huh7 NPC1 promoter luciferase reporter, 24 h; Potency, µM (titrated, usually from 9.22 µM), for the others: top-dose activation, usual class: activators; 2.4% of 320,000 active; further: % of control where 0% means no effect; nearly all actives have a fitted effect of over 60% in size
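Compounds in DMSO were transferred onto Huh7 NPC1-luciferase reporter cells pre-incubated 2 h; after 24 h at 37 °C, Amplite reagent was dispensed and luminescence recorded 10 min later.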
* = called active by the depositor; ? = inconclusive; / = no result given; [ ] = another dose, or the depositor's remark. An excerpt weighted towards active compounds, which were near 7.4% of everything screened. The call rests on the fitted dose curve; in most records, active means well fitted curve in the direction sought with a large enough effect; inconclusive means small, poorly fitted or top-dose-only effect, or another doubt; inactive means no such curve, though single readings can be large; an effect the other way counts as inactive or inconclusive. Potency means the concentration at half of the fitted maximal effect.

SMILES	SMN2 splice enh	FLuc counter	ELG1 genotoxic	Rab9 prom act	NPC1 prom act
O=C1C(=C2SCCCS2)CC/C1=C\c1ccc(F)cc1	-79%	0.067µM*	?	?	?
Nc1ccc(/C=C/C(=O)c2cccs2)cc1	/	1.3µM*	?	3.5µM*	4µM*
CCC(=O)Nc1ccc(NC(=O)Cc2ccccc2)cn1	4%	3%	2%	0%	-1%
Cc1cc(Br)ccc1NC(=O)C(NS(=O)(=O)c1cccs1)c1ccccc1 (stereo not given)	1%	-17%	/	/	/
O=c1c(Cl)c(N/N=C/c2ccc(Cl)cc2)cnn1-c1ccccc1	-7%[1.84 µM]	-4%	6%	0.32µM*	0.56µM*
C=CCNC(=O)N1CCc2nc(-c3ccccc3)c3c(c2C1)CO[C@@H](C)C3	47%[9.22 µM]	/	/	/	/
CCOC(=O)c1csc(NC(=O)c2cc(=O)c3ccccc3o2)n1	23%	15µM*	10%	?	16%
O=C(CSc1nnc(NC(=O)c2ccco2)s1)Nc1ccc(F)cc1F	/	?	2%	17%	1%
CCOc1ccc(NC(=O)c2ccccc2SC)cc1	/	17µM*	?	?	?
COc1ccc(NC(=O)CCc2c(C)nn(-c3ccc(N4CCOCC4)nn3)c2C)cc1Cl	/	21µM*	/	/	/
Cc1nc(N2CCOCC2)c2nc(-c3ccccc3)n(CCN3CCOCC3)c2n1	9%	/	/	/	/
COc1ccc(OCC(=O)O/N=C(\N)Cc2cccs2)cc1	-7%[1.84 µM]	?	5%	3%	6%
COc1cccc2cc(C(C)=O)oc12	-1%	-11%	2%	0%	-1%
N#Cc1cc2c(nc1SCC(=O)N1CCOCC1)CCCCC2	-72%	3%	?	23%	17%
O=C(O)CN1C(=O)/C(=C\c2cccc(OC(=O)c3ccco3)c2)SC1=S	/	24µM*	0%	0%	4%
CNC(=O)c1cc2c(s1)CCCCCC2	4%	13µM*	0%	3%	0%
CC(=O)Nc1ccc(C(=O)CSc2ncn(-c3ccccc3)n2)cc1	7.1µM*	-10%	?	19%	18%
CCOc1ccc(N2CC(NC(=O)c3ccc(S(=O)(=O)N4CCCCC4)cc3)CC2=O)cc1 (stereo not given)	/	1%	/	/	/
CC(=O)Nc1nc(-c2ccc3c(c2)CCO3)cs1	?	12µM*	17%	?	?
Cc1ccc(-c2nnc(Cc3ccc(Cl)cc3)o2)cc1	21%	17µM*	16µM*	28%	23%
CCn1c(CCNC(=O)c2cccs2)nnc1SCC(=O)NC1CCCCC1	-13%	-15%	1%	-7%	-1%
Cc1ccc(C(=O)/C=C/c2ccc(F)cc2)o1	4%	1.5µM*	?	10%	3%
Cc1ccc(C(=O)c2oc3ccccc3c2NC(=O)c2cc(=O)c3ccccc3o2)cc1	3%	-2%	/	/	/
Cc1ccc(Cl)cc1NC(=O)Cn1cc2c(n1)CCCCC2	15%	-1%	/	/	/
COc1cccc(CNC(=O)Cn2c(=O)ccc3cc(S(=O)(=O)N4CCCC4)ccc32)c1	/	-2%	/	/	/
SMILES	SMN2 splice enh	FLuc counter	ELG1 genotoxic	Rab9 prom act	NPC1 prom act
CCn1cc(CNC(=O)c2ccc3nc(Cc4ccccc4F)oc3c2)cn1	/	?	10%	-6%	0%
COc1ccc2cc(-c3ccsc3)ncc2c1	/	1.9µM*	?	-1%	?
O=C(CN1CCCCC1)Nc1nc(-c2ccccc2)cs1	/	21µM*	?	22%	?
CC(c1ccccc1)N1C(=O)c2ccc(C(=O)Nc3ccc(Br)cc3C(=O)O)cc2C1=O (stereo not given)	/	2%	-9%	-2%	0%
O=C(NCc1ccc(Cl)cc1)c1cnn2ccccc12	?	13µM*	?	2.5µM*	4µM*
Cc1ccc(N(Cc2ccccc2)Cc2ccccc2)cc1	-7%[9.22 µM]	/	/	/	/
CCSc1nn2c(=O)c3ccccc3nc2s1	14µM*	19µM*	5µM*	2.5µM*	3.5µM*
COc1cccc(C2=NN(C(=O)c3ccco3)C(O)(C(F)(F)F)C2)c1 (stereo not given)	/	?	0%	0%	-8%
COc1cccc(Nc2ncc3nc(C)c(=O)n(CCC#N)c3n2)c1	-8%	/	/	/	/
CC(=O)Nc1ccc(NC(=O)CCCn2nc(C)c3sc4ccccc4c3c2=O)cc1	/	-6%	/	/	/
CCN(c1cccc(C)c1)S(=O)(=O)c1nnc(NC(=O)C2CCCCC2)s1	/	15µM*	/	/	/
CN(C)CC[C@H](c1ccc(Br)cc1)c1ccccn1	0%[20.6 µM]	/	/	/	/
COc1ccc(OCc2cc(C(=O)N3CCCCCC3)no2)c(Cl)c1	/	19µM*	?	?	?
Cc1ccc(/C=C2\SC(=O)N(CCC(=O)N3CCN(C)CC3)C2=O)cc1	/	13µM*	?	24%	?
CCc1ccc(-c2cnc3ccccc3n2)cc1NC(=O)CNC(=O)c1ccccc1	/	2.7µM*	3.7µM*	4µM*	3.5µM*
CCOc1ccccc1NC(=O)CC(c1ccc(F)cc1)N1Cc2ccccc2C1=O (stereo not given)	/	-9%	/	/	/
COc1ccc(/C=N\Nc2ccccn2)c(OC)c1	/	3.4µM*	?	?	?
COc1ccc(CNC(=O)c2cc(-c3cccs3)on2)cc1	-35%	-18%	2%	6%	9%
Cc1cc(C)cc(-n2ccnc2SCC(=O)Nc2nccs2)c1	7%	1%	-1%	1%	-8%
CCN(CC)S(=O)(=O)c1ccc(N2CCOCC2)c(NC(=O)c2[nH]c(C)c(C(C)=O)c2C)c1	/	/	10µM*	/	/
CNc1nc2c(Cl)cc(Cl)cc2s1	/	-2%	7%	12%	-3%
COc1ccc(Br)cc1C(=O)Nc1ccc(O)cc1	28µM*	?	15%	2%	7%
CCN1CCN(CCCNC(=O)Cn2nc(C)n3c(cc4c(OC)cccc43)c2=O)CC1	-10%	4%	/	/	/
COc1ccc(N2CCN(c3ccc(-c4nc(-c5ccccc5)no4)cc3[N+](=O)[O-])CC2)cc1	/	-12%	/	/	/
COc1ccc(Cl)cc1NC(=O)CN(C)C(=O)CCCNC(=O)c1ccc(Cl)cc1	/	13µM*	1%	-4%	-1%
Brc1cc(Oc2cc(Br)c(Br)c(Br)c2Br)c(Br)c(Br)c1Br	2%	/	/	/	/
Cc1cccc(-c2nc(C#N)c(N3CCCCCC3)o2)c1	?	11µM*	16µM*	18%	23%
COc1cccc(NC(=O)Nc2cccn(Cc3ccc(C)cc3)c2=O)c1	/	?	-7%	-32%	-8%
Cc1ccc(-c2noc(CSc3nnc(C)n3-c3ccc(C)cc3)n2)cc1	-2%	-11%	/	/	/

Screening results (PubChem BioAssay)
